# Experimental data published in article PMC7862700, “An all-to-all approach to the identification of sequence-specific readers for epigenetic DNA modifications on cytosine”.
# Tests used:
# Assay in all cases: DAPPL (digital affinity profiling via proximity ligation, sequencing); 10 mM Tris-HCl pH 7.5, 50 mM NaCl, 1 mM DTT, 4% glycerol, room temperature, 30 min; GST-TFs on glutathione beads, 16-mer random dsDNA library, 0.1% formaldehyde crosslink after washing; high values mean tight binding
# FEV = target: T1, FEV (Homo sapiens, UniProt Q99581 1-238); settings: protein: recombinant; tags: N-terminal GST; dsDNA, one strand shown
# T1 sequence: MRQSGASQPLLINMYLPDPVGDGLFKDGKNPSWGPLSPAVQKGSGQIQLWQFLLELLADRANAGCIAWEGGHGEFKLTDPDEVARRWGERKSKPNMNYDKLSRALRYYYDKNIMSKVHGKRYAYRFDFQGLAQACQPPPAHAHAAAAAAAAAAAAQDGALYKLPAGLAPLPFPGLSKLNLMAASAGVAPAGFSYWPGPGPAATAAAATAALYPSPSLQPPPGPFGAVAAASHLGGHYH
# Outline: (§1)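 Binding signal is defined as a hexamer's read frequency for one factor over its frequency for the tag-only sample. To obtain reads, GST-fused human transcription factors were expressed in yeast, captured on glutathione beads, barcoded with DNA and pooled with that sample. Pools met 200 nmole of a 16-mer random double-stranded DNA library in Tris/NaCl/DTT/glycerol buffer for 30 min at room temperature before washing, 0.1% formaldehyde crosslinking, proximity ligation (BsaI/T4 ligase, 1 h, 37 °C), PCR and Illumina NextSeq500 sequencing.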
# ETV5 = ETV5 (Homo sapiens, UniProt P41161 1-510); settings: protein: recombinant; tags: N-terminal GST; dsDNA, one strand shown
# ETV5, sequence (P41161 whole entry): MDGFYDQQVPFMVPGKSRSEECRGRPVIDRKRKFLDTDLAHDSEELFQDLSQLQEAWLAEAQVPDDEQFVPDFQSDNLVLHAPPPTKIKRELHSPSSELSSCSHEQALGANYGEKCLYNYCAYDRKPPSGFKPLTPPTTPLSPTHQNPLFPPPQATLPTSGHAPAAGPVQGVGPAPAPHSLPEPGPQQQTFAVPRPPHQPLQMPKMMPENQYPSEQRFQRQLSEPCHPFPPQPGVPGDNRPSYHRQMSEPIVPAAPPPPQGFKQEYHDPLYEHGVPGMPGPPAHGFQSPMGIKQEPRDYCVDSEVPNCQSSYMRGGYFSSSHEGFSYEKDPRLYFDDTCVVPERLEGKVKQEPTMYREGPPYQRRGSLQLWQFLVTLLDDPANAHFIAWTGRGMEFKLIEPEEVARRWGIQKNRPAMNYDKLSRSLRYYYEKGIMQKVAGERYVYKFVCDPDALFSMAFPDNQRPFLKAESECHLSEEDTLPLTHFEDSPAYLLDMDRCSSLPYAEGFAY
# Outline: as §1
# HSF1 = HSF1 (Homo sapiens, UniProt Q00613 1-529); settings: protein: recombinant; tags: N-terminal GST; chain copies: 3; dsDNA, one strand shown
# HSF1, sequence (Q00613 whole entry): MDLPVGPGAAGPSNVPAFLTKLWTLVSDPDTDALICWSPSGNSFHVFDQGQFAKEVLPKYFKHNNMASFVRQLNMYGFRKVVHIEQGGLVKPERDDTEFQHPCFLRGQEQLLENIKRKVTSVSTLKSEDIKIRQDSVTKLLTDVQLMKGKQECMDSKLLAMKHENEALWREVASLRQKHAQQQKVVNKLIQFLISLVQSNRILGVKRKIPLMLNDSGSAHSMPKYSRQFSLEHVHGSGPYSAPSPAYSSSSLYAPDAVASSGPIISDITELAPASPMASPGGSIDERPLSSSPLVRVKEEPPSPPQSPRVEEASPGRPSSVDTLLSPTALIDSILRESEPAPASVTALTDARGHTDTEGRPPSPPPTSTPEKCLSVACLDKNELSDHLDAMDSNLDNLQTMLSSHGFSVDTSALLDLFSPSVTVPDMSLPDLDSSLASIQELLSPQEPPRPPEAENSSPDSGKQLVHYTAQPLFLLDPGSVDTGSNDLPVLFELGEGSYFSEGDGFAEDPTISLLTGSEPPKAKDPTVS
# Outline: as §1
# SPIC = target: T2, SPIC (Homo sapiens, UniProt Q8N5J4 1-248); settings: protein: recombinant; tags: N-terminal GST; dsDNA, one strand shown
# T2 sequence: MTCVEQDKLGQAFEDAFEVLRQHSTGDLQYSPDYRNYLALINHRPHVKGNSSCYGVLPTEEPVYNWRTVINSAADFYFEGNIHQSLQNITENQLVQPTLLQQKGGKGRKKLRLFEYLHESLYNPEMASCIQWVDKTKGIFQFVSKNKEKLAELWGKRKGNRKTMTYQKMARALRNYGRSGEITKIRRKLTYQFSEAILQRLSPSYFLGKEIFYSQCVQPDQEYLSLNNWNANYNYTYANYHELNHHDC
# Outline: as §1
# ELF4 = ELF4 (Homo sapiens, UniProt Q99607 1-663); settings: protein: recombinant; tags: N-terminal GST; dsDNA, one strand shown
# ELF4, sequence (Q99607 whole entry): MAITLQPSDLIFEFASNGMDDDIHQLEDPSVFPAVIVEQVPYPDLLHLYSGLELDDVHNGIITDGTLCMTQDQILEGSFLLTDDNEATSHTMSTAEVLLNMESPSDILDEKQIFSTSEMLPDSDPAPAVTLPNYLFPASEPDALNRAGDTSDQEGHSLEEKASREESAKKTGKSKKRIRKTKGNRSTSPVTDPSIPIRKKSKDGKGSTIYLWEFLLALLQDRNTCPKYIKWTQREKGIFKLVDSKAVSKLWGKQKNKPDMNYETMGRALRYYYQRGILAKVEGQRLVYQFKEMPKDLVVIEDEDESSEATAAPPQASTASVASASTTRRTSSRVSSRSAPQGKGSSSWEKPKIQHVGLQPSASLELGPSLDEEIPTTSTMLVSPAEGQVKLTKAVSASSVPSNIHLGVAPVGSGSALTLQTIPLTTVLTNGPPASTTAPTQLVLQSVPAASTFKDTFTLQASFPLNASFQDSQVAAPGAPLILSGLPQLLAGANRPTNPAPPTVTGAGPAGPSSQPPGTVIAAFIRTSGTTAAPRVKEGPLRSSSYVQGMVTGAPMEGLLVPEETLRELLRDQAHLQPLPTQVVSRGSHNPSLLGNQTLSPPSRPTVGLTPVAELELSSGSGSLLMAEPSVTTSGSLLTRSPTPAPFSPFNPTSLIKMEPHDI
# Outline: as §1
# ELK4 = target: T3, ELK4 (Homo sapiens, UniProt P28324-2 1-405); settings: protein: recombinant; tags: N-terminal GST; dsDNA, one strand shown
# T3 sequence: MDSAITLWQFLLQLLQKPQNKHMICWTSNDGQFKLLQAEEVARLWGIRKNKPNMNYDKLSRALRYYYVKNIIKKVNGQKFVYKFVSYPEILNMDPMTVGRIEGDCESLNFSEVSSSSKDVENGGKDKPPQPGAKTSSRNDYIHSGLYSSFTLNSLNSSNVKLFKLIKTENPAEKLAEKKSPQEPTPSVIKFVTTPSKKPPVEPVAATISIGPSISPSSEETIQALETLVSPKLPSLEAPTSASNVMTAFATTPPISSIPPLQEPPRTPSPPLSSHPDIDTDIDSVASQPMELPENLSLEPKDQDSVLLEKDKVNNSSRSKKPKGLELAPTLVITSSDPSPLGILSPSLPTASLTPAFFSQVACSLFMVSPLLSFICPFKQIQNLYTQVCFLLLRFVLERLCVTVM
# Outline: as §1
# ETV2 = target: T4, ETV2 (Homo sapiens, UniProt O00321 1-342); settings: protein: recombinant; tags: N-terminal GST; dsDNA, one strand shown
# T4 sequence: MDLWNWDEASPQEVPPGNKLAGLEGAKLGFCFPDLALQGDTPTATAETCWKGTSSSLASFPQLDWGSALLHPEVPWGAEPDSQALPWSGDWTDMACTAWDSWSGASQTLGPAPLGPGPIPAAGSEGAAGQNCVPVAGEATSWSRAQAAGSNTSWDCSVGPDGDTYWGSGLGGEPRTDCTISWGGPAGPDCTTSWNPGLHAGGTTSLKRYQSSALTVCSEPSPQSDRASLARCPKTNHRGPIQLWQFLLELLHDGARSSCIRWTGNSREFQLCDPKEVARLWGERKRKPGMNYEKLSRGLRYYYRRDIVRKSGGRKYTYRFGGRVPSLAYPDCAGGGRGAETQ
# Outline: as §1
# ELF3 = target: T5, ELF3 (Homo sapiens, UniProt P78545 1-371); settings: protein: recombinant; tags: N-terminal GST; dsDNA, one strand shown
# T5 sequence: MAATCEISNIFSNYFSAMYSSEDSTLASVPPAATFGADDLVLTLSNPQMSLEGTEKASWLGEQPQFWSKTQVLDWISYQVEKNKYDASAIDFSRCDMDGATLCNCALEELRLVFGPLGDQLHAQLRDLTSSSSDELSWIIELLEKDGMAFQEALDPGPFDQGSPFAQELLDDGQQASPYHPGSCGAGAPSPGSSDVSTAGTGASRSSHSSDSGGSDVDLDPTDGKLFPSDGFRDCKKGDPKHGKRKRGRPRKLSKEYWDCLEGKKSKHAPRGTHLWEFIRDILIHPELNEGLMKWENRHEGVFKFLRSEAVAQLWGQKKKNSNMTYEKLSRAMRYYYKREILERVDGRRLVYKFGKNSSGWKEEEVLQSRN
# Outline: as §1
# CRX = CRX (Homo sapiens, UniProt O43186 1-299); settings: protein: recombinant; tags: N-terminal GST; dsDNA, one strand shown
# CRX, sequence (O43186 whole entry): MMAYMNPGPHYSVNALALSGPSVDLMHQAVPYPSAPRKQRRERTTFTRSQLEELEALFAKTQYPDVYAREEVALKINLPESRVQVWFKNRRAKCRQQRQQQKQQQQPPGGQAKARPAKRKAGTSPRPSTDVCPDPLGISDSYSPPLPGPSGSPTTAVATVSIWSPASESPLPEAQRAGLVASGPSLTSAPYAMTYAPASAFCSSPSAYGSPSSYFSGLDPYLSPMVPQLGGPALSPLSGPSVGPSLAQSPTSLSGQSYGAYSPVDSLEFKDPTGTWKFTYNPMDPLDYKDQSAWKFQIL
# Outline: as §1
# ETV1 = ETV1 (Homo sapiens, UniProt P50549 1-477); settings: protein: recombinant; tags: N-terminal GST; dsDNA, one strand shown
# ETV1, sequence (P50549 whole entry): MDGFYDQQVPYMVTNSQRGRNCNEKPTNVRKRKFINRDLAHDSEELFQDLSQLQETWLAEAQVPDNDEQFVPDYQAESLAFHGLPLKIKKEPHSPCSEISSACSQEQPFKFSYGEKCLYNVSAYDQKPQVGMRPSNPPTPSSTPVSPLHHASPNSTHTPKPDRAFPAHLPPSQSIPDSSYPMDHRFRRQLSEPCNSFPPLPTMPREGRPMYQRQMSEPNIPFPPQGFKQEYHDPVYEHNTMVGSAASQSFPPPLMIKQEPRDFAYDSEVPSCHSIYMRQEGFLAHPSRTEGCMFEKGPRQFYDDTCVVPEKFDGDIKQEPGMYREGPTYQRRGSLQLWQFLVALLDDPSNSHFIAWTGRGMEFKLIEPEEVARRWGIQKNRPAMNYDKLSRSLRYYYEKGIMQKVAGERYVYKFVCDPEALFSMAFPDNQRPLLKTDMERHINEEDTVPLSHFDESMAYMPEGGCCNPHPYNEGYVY
# Outline: as §1
# ERF = target: T6, ERF (Homo sapiens, UniProt P50548 1-548); settings: protein: recombinant; tags: N-terminal GST; dsDNA, one strand shown
# T6 sequence: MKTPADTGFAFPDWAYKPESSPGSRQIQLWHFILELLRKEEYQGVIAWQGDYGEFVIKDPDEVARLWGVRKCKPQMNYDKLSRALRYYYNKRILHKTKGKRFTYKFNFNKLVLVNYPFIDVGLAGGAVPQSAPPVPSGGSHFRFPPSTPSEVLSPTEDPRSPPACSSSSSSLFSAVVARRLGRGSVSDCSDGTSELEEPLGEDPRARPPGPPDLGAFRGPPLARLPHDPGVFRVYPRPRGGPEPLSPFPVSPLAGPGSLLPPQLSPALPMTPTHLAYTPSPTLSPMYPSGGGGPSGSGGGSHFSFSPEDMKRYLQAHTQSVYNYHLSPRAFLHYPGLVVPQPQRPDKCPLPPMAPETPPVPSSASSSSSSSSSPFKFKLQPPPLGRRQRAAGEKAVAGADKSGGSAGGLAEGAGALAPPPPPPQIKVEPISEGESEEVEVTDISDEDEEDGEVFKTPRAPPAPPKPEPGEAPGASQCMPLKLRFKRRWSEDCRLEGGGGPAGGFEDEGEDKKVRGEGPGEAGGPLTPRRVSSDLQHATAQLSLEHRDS
# Outline: as §1
# ETV3L = target: T7, ETV3L (Homo sapiens, UniProt Q6ZN32 1-361); settings: protein: recombinant; tags: N-terminal GST; dsDNA, one strand shown
# T7 sequence: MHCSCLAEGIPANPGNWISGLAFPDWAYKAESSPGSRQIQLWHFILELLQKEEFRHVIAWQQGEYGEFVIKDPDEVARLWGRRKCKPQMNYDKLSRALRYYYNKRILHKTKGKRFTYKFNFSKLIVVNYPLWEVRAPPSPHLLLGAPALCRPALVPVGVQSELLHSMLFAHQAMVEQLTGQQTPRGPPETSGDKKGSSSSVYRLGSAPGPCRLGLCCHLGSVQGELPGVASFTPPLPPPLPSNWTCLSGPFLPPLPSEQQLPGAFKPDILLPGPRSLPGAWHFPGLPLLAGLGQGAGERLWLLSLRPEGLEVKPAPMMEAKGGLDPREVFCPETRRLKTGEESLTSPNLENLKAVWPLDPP
# Outline: as §1
# ETS2 = target: T8, ETS2 (Homo sapiens, UniProt P15036 1-469); settings: protein: recombinant; tags: N-terminal GST; dsDNA, one strand shown
# T8 sequence: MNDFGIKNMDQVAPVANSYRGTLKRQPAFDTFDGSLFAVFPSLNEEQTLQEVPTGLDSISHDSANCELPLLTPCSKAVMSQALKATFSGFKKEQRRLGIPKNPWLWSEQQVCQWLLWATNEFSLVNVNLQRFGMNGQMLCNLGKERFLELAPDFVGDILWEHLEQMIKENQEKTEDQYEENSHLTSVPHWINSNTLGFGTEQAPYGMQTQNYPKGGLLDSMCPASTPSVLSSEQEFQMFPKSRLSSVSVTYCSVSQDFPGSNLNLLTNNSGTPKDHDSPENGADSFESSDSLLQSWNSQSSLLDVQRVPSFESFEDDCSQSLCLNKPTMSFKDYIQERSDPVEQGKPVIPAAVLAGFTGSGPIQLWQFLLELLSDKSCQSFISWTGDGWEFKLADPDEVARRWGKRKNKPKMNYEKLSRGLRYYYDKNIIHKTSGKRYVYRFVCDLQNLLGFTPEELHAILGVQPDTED
# Outline: as §1
# SPDEF = target: T9, SPDEF (Homo sapiens, UniProt O95238 1-335); settings: protein: recombinant; tags: N-terminal GST; dsDNA, one strand shown
# T9 sequence: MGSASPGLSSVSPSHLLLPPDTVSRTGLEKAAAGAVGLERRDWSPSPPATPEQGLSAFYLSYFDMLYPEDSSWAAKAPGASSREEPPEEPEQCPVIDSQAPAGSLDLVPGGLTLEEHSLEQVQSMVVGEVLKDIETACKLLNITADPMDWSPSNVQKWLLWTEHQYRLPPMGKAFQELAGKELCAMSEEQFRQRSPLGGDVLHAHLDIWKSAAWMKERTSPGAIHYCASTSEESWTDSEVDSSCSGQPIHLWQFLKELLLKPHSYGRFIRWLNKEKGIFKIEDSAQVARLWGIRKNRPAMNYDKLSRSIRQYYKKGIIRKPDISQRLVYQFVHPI
# Outline: as §1
# ETV7 = target: T10, ETV7 (Homo sapiens, UniProt Q9Y603 1-341); settings: protein: recombinant; tags: N-terminal GST; dsDNA, one strand shown
# T10 sequence: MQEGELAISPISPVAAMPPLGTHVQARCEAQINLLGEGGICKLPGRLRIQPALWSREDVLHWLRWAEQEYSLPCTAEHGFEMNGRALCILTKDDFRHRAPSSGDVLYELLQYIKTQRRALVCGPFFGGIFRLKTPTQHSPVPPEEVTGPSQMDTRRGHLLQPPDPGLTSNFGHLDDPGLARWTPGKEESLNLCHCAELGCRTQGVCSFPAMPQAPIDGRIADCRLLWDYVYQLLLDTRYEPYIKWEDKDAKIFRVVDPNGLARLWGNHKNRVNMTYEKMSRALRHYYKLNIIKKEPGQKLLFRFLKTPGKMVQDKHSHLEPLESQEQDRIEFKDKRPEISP
# Outline: as §1
# ELF5 = target: T11, ELF5 (Homo sapiens, UniProt Q9UKW6-2 1-255); settings: protein: recombinant; tags: N-terminal GST; dsDNA, one strand shown
# T11 sequence: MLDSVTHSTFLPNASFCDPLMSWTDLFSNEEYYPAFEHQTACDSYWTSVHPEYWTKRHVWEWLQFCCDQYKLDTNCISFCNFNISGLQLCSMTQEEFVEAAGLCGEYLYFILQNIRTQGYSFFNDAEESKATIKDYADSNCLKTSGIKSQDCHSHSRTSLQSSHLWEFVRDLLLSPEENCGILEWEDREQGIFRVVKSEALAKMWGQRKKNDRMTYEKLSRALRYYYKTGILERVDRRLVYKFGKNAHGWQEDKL
# Outline: as §1
# ETV3 = target: T12, ETV3 (Homo sapiens, UniProt P41162-2 1-143); settings: protein: recombinant; tags: N-terminal GST; dsDNA, one strand shown
# T12 sequence: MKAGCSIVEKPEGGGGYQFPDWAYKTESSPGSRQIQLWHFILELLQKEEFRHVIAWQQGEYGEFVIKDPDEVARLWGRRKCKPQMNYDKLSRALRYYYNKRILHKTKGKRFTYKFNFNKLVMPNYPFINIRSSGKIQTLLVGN
# Outline: as §1
# ETV6 = ETV6 (Homo sapiens, UniProt P41212 1-452); settings: protein: recombinant; tags: N-terminal GST; dsDNA, one strand shown
# ETV6, sequence (P41212 whole entry): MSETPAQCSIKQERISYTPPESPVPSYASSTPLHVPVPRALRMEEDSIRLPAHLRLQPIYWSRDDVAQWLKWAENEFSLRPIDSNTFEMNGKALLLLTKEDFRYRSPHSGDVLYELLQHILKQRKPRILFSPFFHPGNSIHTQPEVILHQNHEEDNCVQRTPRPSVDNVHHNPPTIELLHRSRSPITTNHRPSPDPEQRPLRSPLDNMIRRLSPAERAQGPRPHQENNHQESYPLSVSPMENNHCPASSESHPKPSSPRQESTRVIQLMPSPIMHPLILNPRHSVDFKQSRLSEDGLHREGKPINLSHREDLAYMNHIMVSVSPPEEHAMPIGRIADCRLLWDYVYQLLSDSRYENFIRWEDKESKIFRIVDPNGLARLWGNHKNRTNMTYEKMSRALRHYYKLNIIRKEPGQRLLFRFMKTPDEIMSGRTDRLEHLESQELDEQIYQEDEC
# Outline: as §1
sequence,measurement,setting,value
CGTCTC,binding signal,FEV,"1.46 fold enrichment (6-mer frequency, TF over GST control)"
same,binding signal,ETV5,"1.46 fold enrichment (6-mer frequency, TF over GST control)"
same,binding signal,HSF1,"1.42 fold enrichment (6-mer frequency, TF over GST control)"
same,binding signal,SPIC,"1.47 fold enrichment (6-mer frequency, TF over GST control)"
same,binding signal,ELF4,"1.55 fold enrichment (6-mer frequency, TF over GST control)"
same,binding signal,ELK4,"1.49 fold enrichment (6-mer frequency, TF over GST control)"
same,binding signal,ETV2,"1.27 fold enrichment (6-mer frequency, TF over GST control)"
same,binding signal,ELF3,"1.46 fold enrichment (6-mer frequency, TF over GST control)"
same,binding signal,CRX,"1.18 fold enrichment (6-mer frequency, TF over GST control)"
same,binding signal,ETV1,"1.43 fold enrichment (6-mer frequency, TF over GST control)"
same,binding signal,ERF,"1.49 fold enrichment (6-mer frequency, TF over GST control)"
same,binding signal,ETV3L,"1.71 fold enrichment (6-mer frequency, TF over GST control)"
same,binding signal,ETS2,"1.58 fold enrichment (6-mer frequency, TF over GST control)"
same,binding signal,SPDEF,"1.35 fold enrichment (6-mer frequency, TF over GST control)"
same,binding signal,ETV7,"1.44 fold enrichment (6-mer frequency, TF over GST control)"
same,binding signal,ELF5,"1.38 fold enrichment (6-mer frequency, TF over GST control)"
same,binding signal,ETV3,"1.48 fold enrichment (6-mer frequency, TF over GST control)"
same,binding signal,ETV6,"1.46 fold enrichment (6-mer frequency, TF over GST control)"
